In PubChem BioAssay:
Where “and” joins values, the source holds several entries; their conditions need not be identical. Equal values may be shown once. Unmarked numbers belong to inactive results.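 The calls were made as follows: active = inhibition at or above 50% relative to wild type and mutant plate controls; inactive = inhibition below 50%.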

Assay: loss of swimming-algae plug formation – whole organism, Chlamydomonas reinhardtii, WT vs cilia-less mutant, absorbance, 96-well, primary screen (AID 463189);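 also: 0% = wild type cc124 cells in DMSO and 100% = ciliumless bld1 mutant cells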
Conditions: Chlamydomonas reinhardtii gravitaxis, OD600 absorbance, 2 days; at 10 µM; active compounds read high

SMILES | inhibition
CCCCC/C=C\C/C=C\C/C=C\C/C=C\CCCC(=O)NCC(=O)O | -0.074%
CCCN1CCc2cccc3c2[C@H]1Cc1ccc(O)c(O)c1-3 | 0.62%
CCCN(CCC)C1CCc2cccc(O)c2C1 (stereo not drawn) | 1.17%
CCCN(CCC)[C@H]1CCc2c(F)ccc(O)c2C1 | -6.79%
C[N+](C)(C)CCOC(=O)CBr | 0.371%
N#CC(C#N)=Cc1ccc(O)c(O)c1 | 1.54%
C[C@@H]1O[C@@H](O[C@H]2C[C@@H](O)[C@]3(CO)[C@@H]4C(CC[C@]3(O)C2)[C@@]2(O)CC[C@H](C3COC(=O)C3)[C@@]2(C)C[C@H]4O)[C@H](O)[C@H](O)[C@H]1O (stereo partly drawn) | 0.796%
CC(N)[C@H](O)c1ccc(O)c(O)c1 (stereo partly drawn) | 1.5%
C[C@]12CC[C@@H](O)CC1CC[C@@H]1[C@@H]2CC[C@]2(C)C(=O)CC[C@@H]12 (stereo partly drawn) | 0.791%
NC(Cc1ccc(N(CCCl)CCCl)cc1)C(=O)O (stereo not drawn) | 3.86%
N[C@@]1(C(=O)O)CC[C@@H](C(=O)O)C1 | 5%
CCCN1CCC[C@@H](c2cccc(C#N)c2)C1 | 9.39%
CNC(=O)OCC[N+](C)(C)C | -0.129%
Cc1cccc(C)c1NC1=NCCCS1 | 6.94%
COC(=O)c1cc2c(cn1)[nH]c1ccccc12 | 2.96%
CN(N=O)c1ccc(O)c(O)c1 | 1.04%
CCCN(CCC)CCc1ccc(O)c(O)c1 | 0.931%
CC(C)CC(NP(=O)(O)O[C@@H]1O[C@@H](C)[C@H](O)[C@@H](O)[C@H]1O)C(=O)NC(Cc1c[nH]c2ccccc12)C(=O)O (stereo partly drawn) | 5.76%
Oc1cc2c(cc1O)[C@H]1c3ccccc3CN[C@@H]1CC2 | -2.75%

SMILES | inhibition
CCCN(CCC)[C@@H]1CCc2c(F)ccc(O)c2C1 | -5.24%
CC(C)(C)NCC(O)c1ccccc1Cl (stereo not drawn) | 8.05%
Cc1c(C(=O)c2cccc3ccccc23)c2cccc3c2n1[C@H](CN1CCOCC1)CO3 | 9.81%
Cc1ccc(S(=O)(=O)N[C@@H](CCCCN)C(=O)CCl)cc1 | 5.31%
C/C(O)=C(\C#N)C(=O)Nc1cc(Br)ccc1Br | 2.1%
CN(C(=O)Cc1ccc(Cl)c(Cl)c1)C(CN1CCCC1)c1cccc(OCC(=O)O)c1 (stereo not drawn) | 4.68%
CC(N)Cc1c[nH]c2ccc(O)cc12 (stereo not drawn) | 7.26%
COc1ccc2c3c1O[C@H]1C(=O)CC[C@@]4(O)C(C2)N(CC2CC2)CCC314 (stereo partly drawn) | 3.52%
N[C@H](CCCCCP(=O)(O)O)C(=O)O | -8.7%
CCCN1CCC[C@@H]2Cc3[nH]ncc3C[C@H]21 | 1.82% and 2.66%
CCn1cc(C(=O)O)c(=O)c2ccc(C)nc21 | -5.13% and 33.3%
NC(CP(=O)(O)O)C(=O)O (stereo not drawn) | 5.89%
O=[N+]([O-])c1ccc2nc(N3CCNCC3)ccc2c1 | 14.2%
O=C(Cc1ccc(Cl)c(Cl)c1)N1CCCCC1CN1CCCC1 (stereo not drawn) | 1.42%
NCC(O)c1ccc(O)cc1 (stereo not drawn) | 5.37%
Nc1ccc(CCN2CCN(c3cccc(C(F)(F)F)c3)CC2)cc1 | 40.5%
CNCCc1c[nH]c2ccc(O)cc12 | 8.6%
CC(C)NC(C)Cc1ccc(I)cc1 (stereo not drawn) | 22.2%
N[C@@H](Cn1ccc(=O)[nH]c1=O)C(=O)O | -4.9%
